Test results published in ChEMBL document CHEMBL2218924, “A broad activity screen in support of a chemogenomic map for kinase signalling research and drug discovery” (Biochem J, 2013).

What was measured:
[1] = target: T1, Testis-specific serine/threonine-protein kinase 2 (Homo sapiens) (UniProt Q96PF2); conditions: at 10 µM
T1 sequence (whole entry): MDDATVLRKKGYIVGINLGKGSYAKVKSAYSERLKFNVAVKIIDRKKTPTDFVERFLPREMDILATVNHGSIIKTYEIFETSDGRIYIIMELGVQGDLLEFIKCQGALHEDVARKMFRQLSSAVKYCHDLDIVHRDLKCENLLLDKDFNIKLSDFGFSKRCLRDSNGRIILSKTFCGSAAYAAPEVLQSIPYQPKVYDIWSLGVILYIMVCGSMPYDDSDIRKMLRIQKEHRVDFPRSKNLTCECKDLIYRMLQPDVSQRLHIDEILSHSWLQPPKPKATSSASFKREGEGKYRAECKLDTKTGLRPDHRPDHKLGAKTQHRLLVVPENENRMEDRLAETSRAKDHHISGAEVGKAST

[2] = target: T2, Tyrosine-protein kinase Tec (Homo sapiens) (UniProt P42680); conditions: at 1 µM
T2 sequence (whole entry): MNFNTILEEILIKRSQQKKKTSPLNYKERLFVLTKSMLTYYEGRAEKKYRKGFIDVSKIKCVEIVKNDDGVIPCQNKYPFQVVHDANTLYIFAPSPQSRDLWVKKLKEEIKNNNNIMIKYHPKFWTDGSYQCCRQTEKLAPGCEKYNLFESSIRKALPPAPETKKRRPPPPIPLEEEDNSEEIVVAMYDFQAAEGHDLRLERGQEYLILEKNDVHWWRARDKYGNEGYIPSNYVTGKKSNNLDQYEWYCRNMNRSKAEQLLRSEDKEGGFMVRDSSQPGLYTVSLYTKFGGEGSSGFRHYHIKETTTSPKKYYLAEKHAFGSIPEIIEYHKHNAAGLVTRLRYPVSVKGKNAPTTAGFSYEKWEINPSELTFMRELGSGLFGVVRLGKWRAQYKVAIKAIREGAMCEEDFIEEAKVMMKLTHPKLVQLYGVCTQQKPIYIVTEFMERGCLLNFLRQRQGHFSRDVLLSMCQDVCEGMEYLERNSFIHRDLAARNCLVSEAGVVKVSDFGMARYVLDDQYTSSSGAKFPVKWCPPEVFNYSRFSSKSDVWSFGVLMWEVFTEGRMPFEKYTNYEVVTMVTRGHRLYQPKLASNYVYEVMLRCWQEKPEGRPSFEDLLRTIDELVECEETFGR

[3] = target: T2, Tyrosine-protein kinase Tec (Homo sapiens); conditions: at 10 µM
[4] = target: Angiopoietin-1 receptor (Homo sapiens) (UniProt Q02763); conditions: at 1 µM
[5] = target: Angiopoietin-1 receptor (Homo sapiens) (UniProt Q02763); conditions: at 10 µM
[6] = target: High affinity nerve growth factor receptor (Homo sapiens) (UniProt P04629); conditions: at 1 µM
[7] = target: High affinity nerve growth factor receptor (Homo sapiens) (UniProt P04629); conditions: at 10 µM
[8] = target: BDNF/NT-3 growth factors receptor (Homo sapiens) (UniProt Q16620); conditions: at 1 µM
[9] = target: BDNF/NT-3 growth factors receptor (Homo sapiens) (UniProt Q16620); conditions: at 10 µM
[10] = target: T3, Tyrosine-protein kinase TXK (Homo sapiens) (UniProt P42681); conditions: at 10 µM
T3 sequence (whole entry): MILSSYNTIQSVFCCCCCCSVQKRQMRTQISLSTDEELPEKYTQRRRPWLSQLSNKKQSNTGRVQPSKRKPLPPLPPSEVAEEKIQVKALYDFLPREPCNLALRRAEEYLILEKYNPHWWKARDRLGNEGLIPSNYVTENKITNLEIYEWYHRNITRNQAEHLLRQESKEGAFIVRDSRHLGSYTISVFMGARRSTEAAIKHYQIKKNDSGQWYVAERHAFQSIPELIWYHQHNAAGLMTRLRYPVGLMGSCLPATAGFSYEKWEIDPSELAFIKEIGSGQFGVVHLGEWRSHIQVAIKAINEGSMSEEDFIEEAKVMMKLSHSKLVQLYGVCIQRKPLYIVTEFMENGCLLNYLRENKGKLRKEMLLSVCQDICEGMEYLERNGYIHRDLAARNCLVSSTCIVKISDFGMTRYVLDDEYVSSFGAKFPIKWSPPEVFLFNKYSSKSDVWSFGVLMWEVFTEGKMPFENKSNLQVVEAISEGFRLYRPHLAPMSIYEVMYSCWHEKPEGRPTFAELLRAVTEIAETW

[11] = target: T4, Serine/threonine-protein kinase ULK2 (Homo sapiens) (UniProt Q8IYT8); conditions: at 10 µM
T4 sequence (whole entry): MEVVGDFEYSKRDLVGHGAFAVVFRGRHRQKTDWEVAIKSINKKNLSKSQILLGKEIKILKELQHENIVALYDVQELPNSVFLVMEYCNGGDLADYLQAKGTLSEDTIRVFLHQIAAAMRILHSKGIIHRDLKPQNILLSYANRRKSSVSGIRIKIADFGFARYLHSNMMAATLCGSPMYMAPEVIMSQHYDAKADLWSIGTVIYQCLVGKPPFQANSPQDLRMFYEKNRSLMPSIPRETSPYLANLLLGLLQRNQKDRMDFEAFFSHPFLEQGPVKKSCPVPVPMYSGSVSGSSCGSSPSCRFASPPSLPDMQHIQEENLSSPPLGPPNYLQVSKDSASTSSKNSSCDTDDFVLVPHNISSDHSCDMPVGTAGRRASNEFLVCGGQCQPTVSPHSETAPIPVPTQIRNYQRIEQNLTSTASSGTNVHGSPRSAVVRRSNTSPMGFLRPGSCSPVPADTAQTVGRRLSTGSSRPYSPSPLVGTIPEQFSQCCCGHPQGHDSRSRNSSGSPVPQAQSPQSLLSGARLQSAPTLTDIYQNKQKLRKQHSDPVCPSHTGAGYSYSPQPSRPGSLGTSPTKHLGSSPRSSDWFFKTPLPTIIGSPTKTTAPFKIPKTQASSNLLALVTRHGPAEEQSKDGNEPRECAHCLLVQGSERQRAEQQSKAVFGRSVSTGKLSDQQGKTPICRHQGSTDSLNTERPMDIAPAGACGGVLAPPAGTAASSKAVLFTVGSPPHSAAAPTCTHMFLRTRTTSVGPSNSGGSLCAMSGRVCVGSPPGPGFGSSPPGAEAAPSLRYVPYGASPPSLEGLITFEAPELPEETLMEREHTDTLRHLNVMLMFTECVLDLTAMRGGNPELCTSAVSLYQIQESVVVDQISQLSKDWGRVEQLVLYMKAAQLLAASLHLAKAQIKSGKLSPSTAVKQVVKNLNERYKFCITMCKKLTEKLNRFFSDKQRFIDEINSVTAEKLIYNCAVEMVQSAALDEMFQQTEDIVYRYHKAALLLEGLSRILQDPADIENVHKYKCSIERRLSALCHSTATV

[12] = target: T5, Serine/threonine-protein kinase ULK3 (Homo sapiens) (UniProt Q6PHR2); conditions: at 1 µM
T5 sequence (whole entry): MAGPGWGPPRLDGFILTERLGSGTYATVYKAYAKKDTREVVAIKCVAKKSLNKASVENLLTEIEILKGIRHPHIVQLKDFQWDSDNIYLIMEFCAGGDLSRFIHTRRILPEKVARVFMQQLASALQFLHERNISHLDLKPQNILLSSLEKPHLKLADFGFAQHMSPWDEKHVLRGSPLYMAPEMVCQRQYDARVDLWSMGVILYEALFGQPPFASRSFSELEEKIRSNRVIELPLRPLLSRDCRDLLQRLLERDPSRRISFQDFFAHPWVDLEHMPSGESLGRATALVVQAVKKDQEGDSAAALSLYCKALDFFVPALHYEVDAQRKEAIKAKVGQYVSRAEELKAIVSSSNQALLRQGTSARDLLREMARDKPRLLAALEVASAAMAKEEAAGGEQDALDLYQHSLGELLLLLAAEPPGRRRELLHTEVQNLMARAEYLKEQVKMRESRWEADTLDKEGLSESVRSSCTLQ

[13] = target: T5, Serine/threonine-protein kinase ULK3 (Homo sapiens); conditions: at 10 µM
[14] = target: Serine/threonine-protein kinase VRK2 (Homo sapiens) (UniProt Q86Y07); conditions: at 1 µM
[15] = target: Serine/threonine-protein kinase VRK2 (Homo sapiens) (UniProt Q86Y07); conditions: at 10 µM
[16] = target: Serine/threonine-protein kinase WNK2 (Homo sapiens) (UniProt Q9Y3S1); conditions: at 1 µM;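 further: residual WNK2 kinase activity expressed as percent of uninhibited control, assayed in MOPS buffer at pH 7.0 containing EDTA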
[17] = target: T3, Tyrosine-protein kinase TXK (Homo sapiens); conditions: at 1 µM
[18] = target: T4, Serine/threonine-protein kinase ULK2 (Homo sapiens); conditions: at 1 µM
[19] = target: T6, Testis-specific serine/threonine-protein kinase 1 (Homo sapiens) (UniProt Q9BXA7); conditions: at 10 µM
T6 sequence (whole entry): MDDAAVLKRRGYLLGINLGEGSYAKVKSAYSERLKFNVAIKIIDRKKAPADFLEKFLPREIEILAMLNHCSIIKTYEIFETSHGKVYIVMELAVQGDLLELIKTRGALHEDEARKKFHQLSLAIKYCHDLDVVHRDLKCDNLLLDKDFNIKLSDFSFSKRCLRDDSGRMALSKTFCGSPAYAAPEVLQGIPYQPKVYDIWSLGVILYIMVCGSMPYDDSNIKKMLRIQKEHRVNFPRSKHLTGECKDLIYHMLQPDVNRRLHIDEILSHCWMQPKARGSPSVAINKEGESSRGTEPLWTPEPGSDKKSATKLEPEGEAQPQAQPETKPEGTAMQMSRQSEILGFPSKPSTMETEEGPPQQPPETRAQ

Serine/threonine-protein kinase VRK2 (Homo sapiens), sequence (Q86Y07 whole entry): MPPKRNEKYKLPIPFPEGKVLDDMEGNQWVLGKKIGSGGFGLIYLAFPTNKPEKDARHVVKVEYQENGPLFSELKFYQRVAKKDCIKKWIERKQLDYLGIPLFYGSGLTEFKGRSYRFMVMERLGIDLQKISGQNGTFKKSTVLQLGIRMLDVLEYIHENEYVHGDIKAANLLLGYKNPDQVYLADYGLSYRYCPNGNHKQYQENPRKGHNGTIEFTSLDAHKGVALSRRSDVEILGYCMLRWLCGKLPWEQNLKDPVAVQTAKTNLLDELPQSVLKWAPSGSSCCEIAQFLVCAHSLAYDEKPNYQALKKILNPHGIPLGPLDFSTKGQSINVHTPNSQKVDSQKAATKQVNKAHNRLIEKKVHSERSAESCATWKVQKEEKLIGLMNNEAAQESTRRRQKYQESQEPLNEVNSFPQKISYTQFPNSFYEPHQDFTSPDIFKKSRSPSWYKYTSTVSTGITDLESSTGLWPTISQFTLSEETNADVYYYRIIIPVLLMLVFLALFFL
High affinity nerve growth factor receptor (Homo sapiens), sequence (P04629 33-796 limits assumed): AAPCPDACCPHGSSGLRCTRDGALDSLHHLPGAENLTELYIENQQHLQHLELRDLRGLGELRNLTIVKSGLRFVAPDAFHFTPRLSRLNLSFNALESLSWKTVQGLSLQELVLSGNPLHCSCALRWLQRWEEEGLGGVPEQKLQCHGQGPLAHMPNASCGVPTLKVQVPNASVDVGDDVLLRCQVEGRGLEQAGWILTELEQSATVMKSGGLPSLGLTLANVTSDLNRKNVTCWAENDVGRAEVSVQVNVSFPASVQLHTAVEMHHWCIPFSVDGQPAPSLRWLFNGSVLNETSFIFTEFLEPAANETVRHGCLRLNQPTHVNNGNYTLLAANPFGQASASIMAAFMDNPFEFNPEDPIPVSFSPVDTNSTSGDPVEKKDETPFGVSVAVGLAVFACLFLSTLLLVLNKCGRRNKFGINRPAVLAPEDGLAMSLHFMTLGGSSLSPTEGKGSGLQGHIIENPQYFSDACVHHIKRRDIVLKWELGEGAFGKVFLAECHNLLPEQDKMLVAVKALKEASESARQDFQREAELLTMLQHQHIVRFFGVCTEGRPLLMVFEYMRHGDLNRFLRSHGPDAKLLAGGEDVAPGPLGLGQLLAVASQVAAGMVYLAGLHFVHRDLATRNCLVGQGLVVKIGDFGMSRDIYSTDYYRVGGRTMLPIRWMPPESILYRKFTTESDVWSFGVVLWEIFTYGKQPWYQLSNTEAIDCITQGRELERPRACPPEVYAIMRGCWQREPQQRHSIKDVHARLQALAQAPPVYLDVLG
BDNF/NT-3 growth factors receptor (Homo sapiens), sequence (Q16620 32-822 limits assumed): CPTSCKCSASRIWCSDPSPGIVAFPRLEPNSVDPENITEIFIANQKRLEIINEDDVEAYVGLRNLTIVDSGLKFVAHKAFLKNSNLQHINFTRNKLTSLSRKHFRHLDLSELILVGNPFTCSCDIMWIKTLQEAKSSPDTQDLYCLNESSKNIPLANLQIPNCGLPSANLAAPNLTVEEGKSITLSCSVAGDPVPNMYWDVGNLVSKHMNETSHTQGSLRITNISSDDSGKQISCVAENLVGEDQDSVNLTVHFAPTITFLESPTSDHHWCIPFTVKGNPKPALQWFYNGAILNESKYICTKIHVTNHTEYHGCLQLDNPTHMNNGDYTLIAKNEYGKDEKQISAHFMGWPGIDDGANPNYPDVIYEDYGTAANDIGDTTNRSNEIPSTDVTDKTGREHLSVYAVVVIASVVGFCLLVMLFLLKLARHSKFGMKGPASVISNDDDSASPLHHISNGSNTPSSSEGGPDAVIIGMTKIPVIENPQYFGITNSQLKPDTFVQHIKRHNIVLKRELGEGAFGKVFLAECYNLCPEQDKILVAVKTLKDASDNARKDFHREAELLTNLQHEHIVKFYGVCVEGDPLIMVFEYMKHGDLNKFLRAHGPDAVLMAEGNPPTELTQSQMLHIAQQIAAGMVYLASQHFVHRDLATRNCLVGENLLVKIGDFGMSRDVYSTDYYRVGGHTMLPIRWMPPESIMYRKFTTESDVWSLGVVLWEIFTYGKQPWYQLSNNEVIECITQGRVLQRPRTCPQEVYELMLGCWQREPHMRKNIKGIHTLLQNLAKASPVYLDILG
Angiopoietin-1 receptor (Homo sapiens), sequence (Q02763 whole entry): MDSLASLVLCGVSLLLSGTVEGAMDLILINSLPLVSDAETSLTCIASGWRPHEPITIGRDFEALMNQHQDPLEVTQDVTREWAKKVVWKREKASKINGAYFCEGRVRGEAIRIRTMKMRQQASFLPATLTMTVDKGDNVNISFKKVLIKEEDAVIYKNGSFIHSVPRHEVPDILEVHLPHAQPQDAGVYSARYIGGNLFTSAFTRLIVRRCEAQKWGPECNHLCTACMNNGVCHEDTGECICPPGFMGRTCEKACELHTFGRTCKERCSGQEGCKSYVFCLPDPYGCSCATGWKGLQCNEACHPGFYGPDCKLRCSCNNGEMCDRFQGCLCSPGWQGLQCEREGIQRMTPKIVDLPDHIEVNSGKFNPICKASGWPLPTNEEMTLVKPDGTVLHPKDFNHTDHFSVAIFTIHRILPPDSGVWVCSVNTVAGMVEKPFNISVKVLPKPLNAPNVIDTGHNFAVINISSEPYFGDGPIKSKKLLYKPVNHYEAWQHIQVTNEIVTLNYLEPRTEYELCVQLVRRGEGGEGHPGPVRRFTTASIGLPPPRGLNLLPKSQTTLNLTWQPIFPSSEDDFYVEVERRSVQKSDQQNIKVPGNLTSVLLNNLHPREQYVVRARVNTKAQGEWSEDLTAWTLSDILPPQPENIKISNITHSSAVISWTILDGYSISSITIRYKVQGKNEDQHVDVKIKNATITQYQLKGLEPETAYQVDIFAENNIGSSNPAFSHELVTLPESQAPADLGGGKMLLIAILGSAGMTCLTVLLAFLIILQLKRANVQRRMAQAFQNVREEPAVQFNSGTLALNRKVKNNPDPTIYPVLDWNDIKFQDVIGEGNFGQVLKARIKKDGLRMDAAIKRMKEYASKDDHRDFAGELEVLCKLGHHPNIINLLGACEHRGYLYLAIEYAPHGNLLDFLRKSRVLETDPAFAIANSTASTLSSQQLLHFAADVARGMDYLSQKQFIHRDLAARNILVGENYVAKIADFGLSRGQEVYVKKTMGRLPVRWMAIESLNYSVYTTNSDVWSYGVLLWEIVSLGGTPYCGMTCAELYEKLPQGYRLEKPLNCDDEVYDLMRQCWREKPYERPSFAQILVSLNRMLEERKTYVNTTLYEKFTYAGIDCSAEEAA

## Nc1nc(Nc2ccc(S(N)(=O)=O)cc2)nn1C(=O)c1c(F)cccc1F
[1]
  residual activity: 76%
[2]
  residual activity: 82%
[3]
  residual activity: 34%
[4]
  residual activity: 36%
[5]
  residual activity: 0%
[6]
  residual activity: 41%
[7]
  residual activity: 5%
[8]
  residual activity: 54%
[9]
  residual activity: 5%
[10]
  residual activity: 41%
[11]
  residual activity: 39%
[12]
  residual activity: 46%
[13]
  residual activity: 9%
[14]
  residual activity: 97% (inactive)
[15]
  residual activity: 69%
[16]
  residual activity: 96% (inactive)

## CCN1/C(=C/C(C)=O)Sc2ccc(OC)cc21
[1]
  residual activity: 75%
[17]
  residual activity: 81%
[10]
  residual activity: 77%
[16]
  residual activity: 76% (inactive)

## Nc1nccc(-c2c(-c3ccc(F)cc3)ncn2C2CCNCC2)n1
[3]
  residual activity: 77%
[6]
  residual activity: 100%
[7]
  residual activity: 74%
[8]
  residual activity: 118%
[9]
  residual activity: 61%
[17]
  residual activity: 83%
[10]
  residual activity: 64%

## CN([C@@H](Cc1ccc(OS(=O)(=O)c2cccc3cnccc23)cc1)C(=O)N1CCN(c2ccccc2)CC1)S(=O)(=O)c1cccc2cnccc12
[5]
  residual activity: 72%
[8]
  residual activity: 79%
[9]
  residual activity: 50%

## COc1ccc(CNC(=O)Nc2ncc([N+](=O)[O-])s2)cc1
[2]
  residual activity: 102%
[9]
  residual activity: 110%
[17]
  residual activity: 67%
[10]
  residual activity: 74%

## N#C/C(=C\c1ccc(O)c(O)c1)C(=O)NCc1ccccc1
[4]
  residual activity: 89%
[5]
  residual activity: 71%
[6]
  residual activity: 64%
[7]
  residual activity: -1%
[9]
  residual activity: 102%
[10]
  residual activity: 86%
[11]
  residual activity: 85%
[13]
  residual activity: 86%

## Fc1ccc(-c2nc3n(c2-c2ccncc2)CCS3)cc1
[1]
  residual activity: 86%
[4]
  residual activity: 128%
[5]
  residual activity: 124%
[7]
  residual activity: 88%
[17]
  residual activity: 93%
[15]
  residual activity: 80%

## COc1cc2nccc(Oc3ccc(NC(=O)Nc4cc(C)on4)c(Cl)c3)c2cc1OC
[6]
  residual activity: 2%
[7]
  residual activity: 0%
[8]
  residual activity: 42%
[9]
  residual activity: -10%
[17]
  residual activity: 98%
[10]
  residual activity: 45%
[18]
  residual activity: 97%
[11]
  residual activity: 99%
[14]
  residual activity: 103% (inactive)
[16]
  residual activity: 100% (inactive)

## Cc1cc(C)c(/C=C2\C(=O)Nc3ccccc32)[nH]1
[19]
  residual activity: 75%
[2]
  residual activity: 100%
[4]
  residual activity: 74%
[5]
  residual activity: 82%
[6]
  residual activity: 1%
[7]
  residual activity: 0%
[8]
  residual activity: 40%
[9]
  residual activity: -7%
[17]
  residual activity: 103%
[14]
  residual activity: 98% (inactive)
[15]
  residual activity: 68%

## NC(=O)c1ccc(-c2nc(-c3ccc4c(c3)OCCO4)c(-c3ccccn3)[nH]2)cc1
[1]
  residual activity: 63%
[2]
  residual activity: 96%
[3]
  residual activity: 91%
[5]
  residual activity: 72%
[6]
  residual activity: 95%
[7]
  residual activity: 82%
[8]
  residual activity: 96%
[9]
  residual activity: 68%
[17]
  residual activity: 90%
[10]
  residual activity: 94%
[14]
  residual activity: 118% (inactive)
[15]
  residual activity: 98%
